The list is not random: actives were taken first. Their share in the collection is about 0.87%.
KAT2A inh = inhibitors of human GCN5L2 histone acetyltransferase | GCN5L2 HAT assay, ThioGlo1 CoA-SH fluorescence | Potency, µM (series often up to 58.9 µM), for inactives: at the highest dose activity change, negative = inhibition, hits mostly inhibitors | 390,000 compounds, 0.21% hits
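qHTS, 1536-well. 20nM enzyme, pH 7.5 HEPES/EDTA/Tween-20 buffer; 15 min compound preinc., RT. Start: 75uM H3(1-25), 70uM AcCoA, 50uM ThioGlo1. Read Ex340/Em540 at t=0 (autofluorescence flag) and t=20 min.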
BLM inh = blocks DNA unwinding by human BLM helicase. P54132. recombinant BLM DNA unwinding, fluorescence dequenching. Potency, µM (highest dose often 56.1 µM), without a hit: top-dose activity change, negative = inhibition, hits mostly inhibitors. 350,000 compounds, 0.2% hits. AID 2528;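 further: plate controls were vehicle for no effect and no enzyme for full effect; nearly all actives have a fitted effect of over 35% in size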
RECQ1 helicase = inhibitors of human RECQ1 DNA helicase; RECQ1 DNA unwinding, red fluorescence kinetic read; Potency, µM (doses to about 57.3 µM), for the others: at the top dose activity, negative = inhibition, most hits filed as inhibitors; P46063; AID 2549; 240,000 compounds, 0.54% hits;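 further: plate controls were vehicle for no effect and no enzyme for full effect; nearly all actives have a fitted effect of over 30% in size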
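50 nM RECQ1T1 preincubated 15 min with compound in Tris pH 8.0 buffer with MgCl2, DTT, Tween-20 and 2.5 ug/ml poly(dI-dC); started with 200 nM TAMRA/BHQ-2 forked duplex and 2 mM ATP. Unwinding read as fluorescence (525/598 nm), two reads 2 h apart.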
APEX1 inh = blocks human APE1 abasic DNA cleavage. P27695. recombinant APE1, TAMRA/BHQ-2 abasic DNA cleavage fluorescence. Potency, µM (series often up to 65.8 µM), for inactives: at the top dose activity change, negative = inhibition, most hits filed as inhibitors. 350,000 compounds, 0.35% hits. AID 2517;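 further: plate controls were vehicle for no effect and reference inhibitor for full effect; nearly all actives have a fitted effect of over 55% in size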
Target sequence (P27695 whole entry, looked up): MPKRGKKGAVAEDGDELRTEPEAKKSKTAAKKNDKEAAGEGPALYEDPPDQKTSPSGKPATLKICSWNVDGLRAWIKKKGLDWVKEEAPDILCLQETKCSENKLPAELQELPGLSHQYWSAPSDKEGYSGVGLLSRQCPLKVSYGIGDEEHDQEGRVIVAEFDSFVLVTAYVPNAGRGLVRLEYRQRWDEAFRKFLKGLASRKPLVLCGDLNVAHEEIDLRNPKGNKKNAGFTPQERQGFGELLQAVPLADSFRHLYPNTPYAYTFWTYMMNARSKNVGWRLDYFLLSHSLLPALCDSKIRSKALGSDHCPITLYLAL
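Enzyme (0.75 nM final) and test compound are incubated 15 min at room temperature before adding 50 nM quenched THF abasic-site duplex. Cleavage dequenches TAMRA, followed at 525/598 nm over three reads one minute apart.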
RGS4 inhibitor = inhibitors of human regulator of G protein signaling 4 | P49798 | Transcreener GDP fluorescence polarization, RGS4-accelerated GTP hydrolysis | Potency, µM (top dose mostly 114 µM), for inactives: at the highest dose activity change, negative = inhibition, usual class: inhibitors | 390,000 compounds, 0.039% hits; further: nearly all actives have a fitted effect of over 75% in size
Target sequence (P49798 whole entry, looked up): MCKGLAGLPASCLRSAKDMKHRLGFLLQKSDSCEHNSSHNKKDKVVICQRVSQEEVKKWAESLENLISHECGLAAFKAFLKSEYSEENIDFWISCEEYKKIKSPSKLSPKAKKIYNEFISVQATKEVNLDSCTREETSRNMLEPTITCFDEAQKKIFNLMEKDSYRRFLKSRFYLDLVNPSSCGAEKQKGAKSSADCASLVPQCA
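MLSMR compounds (23 nl, pin-transferred) preincubated 10 min at room temperature with a 500nM (2x) first reagent, then RGS4 at 900nM (2x) plus Transcreener GDP mix added; fluorescence polarization (620/688 nm) read before and after 90 min at 30 °C.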
TDP1 block = blocks human tyrosyl-DNA phosphodiesterase 1; Potency, µM (highest dose often 130 µM), without a hit: at the top dose activity change, negative = inhibition, actives largely listed as inhibitors; AID 485290; Q9NUW8; 350,000 compounds, 0.28% hits; recombinant TDP1, AlphaScreen DNA substrate cleavage; further: nearly all actives have a fitted effect of over 40% in size
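Tdp1 1 nM final; 15 min RT w/ cpd; substrate 15 nM, 5 min; beads 10 ug/ml, 10 min; AlphaScreen read. Neg ctrl: no enzyme.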
An asterisk follows results filed as active; i = inactive; ? = inconclusive; · = no result shown; ! = not confirmed by another sample; [ ] = dose if it differs, or a comment. The call rests on the fitted dose curve; in most records, active means well fitted curve in the direction sought with a large enough effect; inconclusive means small, poorly fitted or top-dose-only effect, or another doubt; inactive means no such curve, though single readings can be large; an effect the other way counts as inactive or inconclusive. Unless noted, on the % scale 0 is the no-effect control and ±100 the full control effect; potency means the concentration at half of the fitted maximal effect.

SMILES	KAT2A inh	BLM inh	RECQ1 helicase	APEX1 inh	RGS4 inhibitor	TDP1 block
COC(=O)[C@H](CCSC)NC(=O)c1ccc(NC[C@@H](N)CS)cc1-c1ccccc1	-11%	-3%	-3%	-7%	·	29%
O=C1NC(=O)C2C3C=CC(C3)C12 (stereo not drawn)	1%	2%	·	·	·	6%
CCC(=O)NC(=S)NNC(=O)c1ccccc1[N+](=O)[O-]	25µM*	0%	-5%	1%	-6%	6%
Oc1ccc(CNCc2ccccc2F)c2cccnc12	·	·	·	·	·	1%
O=C(O)c1cccc(N=NN2CCOCC2)c1	-3%	-3%	i	3%	-11%	4%
CO[C@H]1C[C@H](O[C@H]2[C@H](C)[C@@H](O[C@@H]3O[C@H](C)C[C@H](N(C)C)[C@H]3O)[C@@H](C)C[C@]3(CO3)C(=O)[C@H](C)[C@@H](O)[C@@H](C)[C@@H](C)OC(=O)[C@@H]2C)O[C@@H](C)[C@@H]1O	·	·	·	-1%[21 µM]	·	·
COc1ccc(-n2sc3ccc(F)cc3c2=O)cc1	2.8µM*	·	·	23%	-126%	0%
Cc1cc(C(C)(C)C)c(O)c(C(C)(C)C)c1	0%	1%	-11%	5%	-2%	5%
Nc1ccc2c(c1)C(=O)C(=O)c1ccccc1-2	-19%[0.501 µM]	?	3%	3%	?	-7%
O=S(=O)(c1cccc(-c2n[nH]c(=S)n2-c2ccccc2)c1)N1CCCC1	·	·	·	-8%	·	·
O=C1CCCC2=C1C1(CCCC1)N=C(Nc1nc3ccccc3n1Cc1ccccc1)N2	·	·	·	·	·	1%
NC(=S)NCCC[C@H](N)C(=O)O	?	·	i	4%	11µM*!	-2%
COc1ccc(C(=O)Nc2ccnn2C2CCN(Cc3ccc4nonc4c3)CC2)cc1	-1%	-8%	·	5.3µM*	-2%	22µM*
Cc1ccc(S(=O)(=O)N2CCCCC2)cc1C(=O)Nc1ncn[nH]1	-10%	-9%	-19%	?	·	50µM*
O=C(c1ccco1)N1CCN(C(=O)c2ccc(-c3ccc([N+](=O)[O-])cc3)o2)CC1	?	·	·	?	?	35µM*
CN(C)c1ncc2nc(-c3ccccc3)c(=O)n(C3CC3)c2n1	22µM*	-3%	-1%	1%	·	·
O=C1CCCC/C1=C\Nc1ccc(S(=O)(=O)Nc2cnc3ccccc3n2)cc1	22µM*	1%	i	-1%	-24%[56.9 µM]	0%
C=CC(C)(C)c1[nH]c2ccccc2c1C1=C(O)C(=O)C(c2c[nH]c3c(CC=C(C)C)cccc23)=C(O)C1=O	16µM*	6.3µM*	10µM*	20µM*	i	?
NS(=O)(=O)c1ccc(N/N=C2/CCCCC2C2CCCCC2)c([N+](=O)[O-])c1 (stereo not drawn)	-15%	-16%	2µM*	-5%	12%	10%
O=C(NCCCc1nc2ccccc2n1CCCOc1ccccc1)C1CCCCC1	·	·	·	·	-7%	2%
CC1(C)OC(=O)C2(Cc3ccc(Cl)cc3N3CCCCC32)C(=O)O1 (stereo not drawn)	·	·	·	·	-2%	1%
COc1ccc(NC(=O)COC(=O)c2cc3c(s2)CCC3)cc1	-20%	·	·	5.3µM*	3%	14µM*
O=C1c2cccc3cccc(c23)N1Cc1ccc(F)cc1	-17%	1%	3%	10%	9%	-14%
O=C(O)CCc1cc(F)c(S(=O)(=O)N2CCN(S(=O)(=O)c3ccc4c(c3)OCCO4)CC2)cc1F	·	·	·	·	·	2%
CCOC(=O)C1=C(CSc2nc(-c3ccccc3)ccc2C#N)OC(N)=C(C#N)C1c1ccccc1 (stereo not drawn)	-15%	-17%	22µM*	-2%	-44%	6%
SMILES	KAT2A inh	BLM inh	RECQ1 helicase	APEX1 inh	RGS4 inhibitor	TDP1 block
COc1cccc(Nc2ncc3nc(CCc4ccccc4)c(=O)n(C4CC4)c3n2)c1	25µM*	-2%	-3%	0%	·	·
CC(=O)Nc1cc(NC(C)=O)cc(C(=O)OCC(=O)N(c2ccccc2)C2CCS(=O)(=O)C2)c1 (stereo not drawn)	-8%	·	·	-35%	-18%	45µM*
CSc1ncc(CN2CCN(C3CCN(C(C)C)CC3)C(CCO)C2)cn1 (stereo not drawn)	-24%	-3%	-7%	0%	-24%	3%
O=C(Cn1cnc2sc(-c3ccccc3)cc2c1=O)NCc1ccccc1	-30%	-12%	i	18%	-20%	6%
S=c1ccss1	25µM*	1%	-5%	-3%	·	10%
CC(=O)O[C@@H]1CC2CCC1(C)C2(C)C (stereo partly drawn)	·	·	·	0%	·	·
Cc1noc(CN(C)c2ncnc3ccc(-c4ccc5c(c4)OCO5)cc23)n1	·	·	·	·	·	-6%
COc1cc(C(=O)OCC(=O)N(CC(C)C)C2CCS(=O)(=O)C2)cc(OC)c1C (stereo not drawn)	-4%	·	·	-37%	-6%	32µM*
CCN(CC)Cc1oc(CO)cc(=O)c1O	-5%	-9%	1%	-11%	-3%	50µM*
CC(=O)NCCNc1ncnc2ccc(-c3ccoc3)cc12	25µM*	1%	i	-6%	·	·
c1ccc(N2N=C(c3cccs3)CC2c2ccco2)cc1 (stereo not drawn)	?	-8%	?	-6%	18%	·
Cc1cccc(C(=O)NC2CCN(C#N)CC2)c1	·	·	·	·	·	-1%
O=c1c(O)c(-c2ccc(O)c(O)c2)oc2c(OC[C@@H]3O[C@@H](O)[C@@H](O)[C@H](O)[C@H]3O)c(O)cc(O)c12	·	1%	-12%	2.5µM*	·	·
CC(C)C(C(=O)O)N1C(=O)/C(=C/c2cccn2C)SC1=S (stereo not drawn)	-6%	-1%	12%	-1%	-22%	4%
COc1ccccc1NC(=O)c1c([N+](=O)[O-])cnn1C	-11%	-3%	·	11%	21%	1.4µM*
O=C(NCc1n[nH]c(=S)n1-c1cccc(C(F)(F)F)c1)c1ccc(S(=O)(=O)N2CCCCC2)cc1	2%	-1%	·	12%	-25%	1%

From PubChem BioAssay
